In PubChem BioAssay (NCI) one finds growth inhibition data, which are given here for 21 molecules.

The nature of test [1]: NCI Yeast Anticancer Drug Screen. Data for the rad50 strain (AID 155).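 Note: 0% = growth of vehicle-only cultures of the same strain.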 The conditions noted are these: S. cerevisiae rad50 strain growth inhibition; at 50.0 µM; stronger effect = higher value. The gist of the method: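 DNA repair mutant yeast, compound exposure, growth read-out; inhibition is taken relative to vehicle.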
Test [2] is described as follows: NCI Yeast Anticancer Drug Screen. Data for the mec2-1 strain (AID 157). The conditions noted are these: S. cerevisiae mec2-1 strain, at 50.0 µM, stronger effect = higher value. The gist of the method: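 Strain: mec2-1 (DNA repair/cell cycle alteration). Compound exposure, then growth measured; inhibition expressed relative to vehicle.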
The nature of test [3]: NCI Yeast Anticancer Drug Screen. Data for the sgs1 mgt1 strain (AID 161).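 Note: 0% = growth of cultures given vehicle only.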 The following applies: S. cerevisiae sgs1 mgt1 strain, at 50.0 µM, stronger effect = higher value. The gist of the method:
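Read-out: growth inhibition vs vehicle controls. Cells: mutant yeast strain deficient in DNA damage repair.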

Test [4] in a line: NCI Yeast Anticancer Drug Screen. Data for the cln2 rad14 strain (AID 165).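 Note: 0% = growth equal to vehicle treated cultures.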 The following applies: S. cerevisiae cln2 rad14 strain, at 50.0 µM, stronger effect = higher value. The gist of the method: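 Compounds are applied to the cln2 rad14 yeast strain, and growth is then compared with that of vehicle-treated cultures to give inhibition.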
The nature of test [5]: NCI Yeast Anticancer Drug Screen. Data for the bub3 strain (AID 167). The conditions noted are these: S. cerevisiae bub3 mutant strain, at 50.0 µM, stronger effect = higher value. The gist of the method: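 In this screen, a yeast mutant lacking normal mitotic checkpoint function is challenged with compound. Relative growth versus vehicle gives the inhibition value.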
A short description of test [6]: NCI Yeast Anticancer Drug Screen. Data for the mlh1 rad18 strain (AID 175). The following applies: S. cerevisiae mlh1 rad18 strain growth inhibition; at 50.0 µM; stronger effect = higher value. The gist of the method:
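Read-out is yeast growth inhibition, calculated against vehicle-only controls. The compound was applied to a strain engineered with DNA damage repair alterations.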

The panel holds about 79,000 compounds, 15% with a hit somewhere; the sample as a whole holds those more often. Values without a mark were called inactive. Active and inactive are the calls of the source. Cut-off read from the data, not from the text of the source: active = growth inhibition above about 70%; inactive = the rest.

With `O=C1NN=CN2C(=O)CCC12` (stereo unspecified), the growth inhibition in test [1] was 26.4%; in test [2] it was 3.45%; in test [3] it was 14.3%; in test [4], 4.15%; in test [5], 14.4%; in test [6] it was -3.4%.

In the case of `CC1(C)OC2OC(COC(=O)c3ccccc3)C(N3C(=O)c4ccccc4C3=O)C2O1` (stereo unspecified), the growth inhibition is 58.2% in test [1]; 9% in test [2]; 64.1% in test [3]; 30.1% in test [4]; 40.4% in test [5]; 49% in test [6].

Regarding `CC(CN(C)C)Oc1ccc2c(c1)C(=O)C(C)C2` (stereo unspecified), the growth inhibition was -25.6% in test [1]; -5.25% in test [2]; 4.85% in test [3]; -28.9% in test [4]; 22.1% in test [5]; -22.6% in test [6].

Take `COc1ccccc1/C=N\NC(=O)c1ccccc1O`: the growth inhibition in test [1] is 13.2%; in test [2], 11.6%; in test [3], 11.8%; in test [4], 21.5%; in test [5] it was 41%; in test [6], 11.3%.

As to `CCOC(=O)c1cc2sc(NC(=O)c3ccco3)nc2o1`, the growth inhibition was 10.8% in test [1]; 12.2% in test [2]; 48.8% in test [3]; 4.3% in test [4]; 6.6% in test [5]; 27.6% in test [6].

Consider `O=C(N=c1ccc2nc(=O)[nH]n(O)c-2c1)C(F)(F)F`, for which the growth inhibition in test [1] was -12.1%; in test [2], 5.5%; in test [3] it was -13.4%; in test [4] it was -10.3%; in test [5], -46.6%; in test [6], -32.7%.

On to `Cc1ccc2c(c1)C(C1=CCCc3ccc(C)cc31)=CCC2`, for which the growth inhibition in test [1] is 10.2%; in test [2], -16.5%; in test [3], 9.05%; in test [4] it was 10.3%; in test [5], 8.2%; in test [6], 13.8%.

For `CC1SC2(C(=O)Nc3ccccc32)N(c2ccc(Cl)cc2)C1=O` (stereo unspecified), the growth inhibition is 21.6% in test [1]; 10.3% in test [2]; -12.4% in test [3]; 23.9% in test [4]; 60.5% in test [5]; 10.7% in test [6].

With `Cc1[nH]c2cc([N+](=O)[O-])ccc2c1C`, the growth inhibition is 0.45% in test [1]; -35.2% in test [2]; -10.1% in test [3]; 21.8% in test [4]; 1.3% in test [5]; -0.5% in test [6].

On to `Nc1ncnc2c1ncn2C1C=CC(COS(N)(=O)=O)C1` (stereo unspecified), for which the growth inhibition in test [1] is 13.2%; in test [2] it was 21.9%; in test [3] it was 0.7%; in test [4] it was 10.8%; in test [5] it was 13.9%; in test [6] it was 29.4%.

In the case of `CCCCCCCCCCCCS(=O)(=O)CCC(=O)c1ccco1`, the growth inhibition in test [1] is 29.4%; in test [2], 20.1%; in test [3], -6.8%; in test [4] it was 9.3%; in test [5], 6.55%; in test [6] it was 7.6%.

For `O=[N+]([O-])c1ccc(-c2csc(Nc3ccccn3)n2)o1`, the growth inhibition in test [1] is 81.1% (active); in test [2], 38.3%; in test [3], 84.7% (active); in test [4], 31.4%; in test [5], 40.8%; in test [6], 92.5% (active).

`COc1ccc(C(C#N)NNc2nc(C)cc(=O)[nH]2)cc1OC` (stereo unspecified): the growth inhibition is -60.1% in test [1]; -47.5% in test [2]; -43.2% in test [3]; -19.6% in test [4]; -30.9% in test [5]; -47% in test [6].

Regarding `CC(=O)CC(C)=Nc1ccc([N+](=O)[O-])cc1`, the growth inhibition was 1.75% in test [1]; -3.9% in test [2]; -6.7% in test [3]; -34.5% in test [4]; -16.6% in test [5]; 2.3% in test [6].

Take `NC(Cc1ccccc1)C(=O)O` (stereo unspecified): the growth inhibition in test [1] was -20.7%; in test [2], -12.4%; in test [3], -33.9%; in test [4], -73.7%; in test [5], -24.9%; in test [6] it was -20.6%.

For `CCCCn1c(=S)[nH]c2c(=O)n(C)c(=O)n(C)c21`, the growth inhibition in test [1] is 4.95%; in test [2] it was 4.3%; in test [3], 7.55%; in test [4], -14.4%; in test [5], -7.35%; in test [6], 4%.

In the case of `COC(=O)CC1=NNC(=O)C1`, the growth inhibition in test [1] was -11.7%; in test [2] it was -15.1%; in test [3], -14%; in test [4], -18.1%; in test [5] it was -7.35%; in test [6] it was -19.8%.

In the case of `Cc1ccc(S(=O)(=O)OCC23CCC(CO)(CC2)CC3)cc1`, the growth inhibition in test [1] was 9.75%; in test [2] it was -2.45%; in test [3], -0.85%; in test [4], 15.7%; in test [5], 27.2%; in test [6], 14.2%.

For `Oc1ccccc1C=Nc1ccccc1`, the growth inhibition in test [1] is 29%; in test [2], 1.95%; in test [3] it was 0%; in test [4], 6.8%; in test [5], -1.25%; in test [6], -2.4%.

On to `Cc1nc(N)nc2ccccc12`, for which the growth inhibition in test [1] is 3.15%; in test [2] it was -25.3%; in test [3], -16%; in test [4] it was -5.8%; in test [5], -7.9%; in test [6], -16.1%.

In the case of `COc1cccc(OC)c1NC(=O)NCCCl`, the growth inhibition in test [1] is -8.3%; in test [2], 14.6%; in test [3], 2.25%; in test [4], 50.8%; in test [5], 0.15%; in test [6], 14.4%.
